Measured values published in PubChem BioAssay (NCATS).
Results filed as inconclusive are left out. A call without a number means that no potency is given here. Active and inactive are the calls of the source. Calls come from the whole dose curve; as a rule, active = well fitted curve in the direction sought with a large enough effect; inconclusive = small, poorly fitted or top-dose-only effect, or another doubt; inactive = no such curve, though single readings can be large; an effect the other way counts as inactive or inconclusive.

Tests used:
[1] = qHTS for Inhibitors of Plasmodium falciparum (7G8) proliferation (AID 504316); note: nearly all actives have a fitted effect of over 65% in size; note: potency is the fitted concentration of half-maximal effect
In short: (§1)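 Erythrocytes infected with P. falciparum line (0.3% parasitemia, 2.5% hematocrit final) incubated with compounds 72 h at 37 °C, 5% CO2; SYBR Green lysis buffer added, fluorescence read next day. Normalized to 0.29 uM artemisinin and DMSO.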

[2] = qHTS for Inhibitors of Plasmodium falciparum (HB3) proliferation (AID 504318); note: nearly all actives have a fitted effect of over 60% in size; note: potency is the fitted concentration of half-maximal effect
In short: as §1

[3] = qHTS for Inhibitors of Plasmodium falciparum (CP250) proliferation (AID 504320)
In short: as §1

[4] = qHTS for Inhibitors of Plasmodium falciparum (GB4) proliferation (AID 504315); note: nearly all actives have a fitted effect of over 50% in size
In short: as §1

In the case of O=C1C=CC2(OCCCO2)C(Br)=C1CO, the Potency [1] is reported as “inactive”, the Potency [2] is reported as “inactive” and the Potency [3] is reported as “inactive”.
In the case of CCOC(=O)OC[C@H]1O[C@H](C#Cc2ccccc2)C=C[C@H]1OC(=O)OCC, the Potency [1] is reported as 1.51 µM (active) and the Potency [3] is reported as “inactive”.
With COc1ccc([C@]23Cc4cc(OC)c(OC)cc4[C@H](O2)c2c(c4ccccc4oc2=O)O3)cc1 the Potency [4] was “inactive”, the Potency [2] was “inactive” and the Potency [3] was “inactive”.
With CC1COc2ccccc2C1=O (stereo unspecified) the Potency [1] was 1.69 µM (active) and the Potency [2] was 1.9 µM (active).
With CCCNC(=O)N1C2=NC(C(=O)OC)=C(C(=O)OC)[C@@H]3N(C)c4ccccc4[C@]23C[C@H]1C(=O)OC the Potency [4] was “inactive”, the Potency [1] was “inactive” and the Potency [3] was “inactive”.
With COc1ccc([C@]23Cc4cc(C#N)ccc4[C@H](O2)c2c(cc(-c4ccccc4)oc2=O)O3)cc1 the Potency [1] was 1.35 µM (active) and the Potency [3] was “inactive”.
For COC(=O)C1=C(C(=O)OC)[C@@H]2Nc3ccccc3[C@@]23C[C@@H](C(=O)OC)N(C(=O)C2CCC2)C3=N1, the Potency [4] was “inactive” and the Potency [3] was “inactive”.
In the case of COc1ccc(C=CC2=CC3(C)CC2(C)C(c2ccc(OC)cc2)CC3=O)cc1 (stereo unspecified), the Potency [1] is reported as 1.69 µM (active) and the Potency [3] is reported as “inactive”.
In the case of COC(=O)CCC(=O)OC1(C)C(=O)C2=CN(CCc3c[nH]c4ccccc34)C(c3ccc(OC)cc3)=CC2=C(Br)C1=O (stereo unspecified), the Potency [4] is reported as “inactive”, the Potency [2] is reported as “inactive” and the Potency [3] is reported as “inactive”.
With COCOc1ccc(OC)cc1C(=O)C=Cc1ccc(OC)c(Br)c1 the Potency [2] was 1.69 µM (active).
For C[C@@H]1CC[C@H]2C(=O)N(Cc3ccccc3)C[C@H](O)CN2[C@H]1c1ccc(Br)cc1, the Potency [4] was “inactive” and the Potency [3] was “inactive”.
For CC(=O)OC[C@H]1O[C@H](C#Cc2ccc(C(C)(C)C)cc2)C=C[C@H]1OC(C)=O, the Potency [1] was 1.69 µM (active).
